Bioassay records as filed in PubChem BioAssay.
Sampled rows, rich in hits. Any-hit rate of the full collection: about 3%.
GDH-TPI inh: GDH-TPI coupling enzyme inhibitors, primary screen, artefact control for M. tuberculosis FBA inhibitor project, biochemical, absorbance, full deck. inhibition, % at 4.8 µM. 360,000 compounds, 1.2% hits. GDH-TPI coupled enzyme counterscreen, NADH absorbance; in the data active = inhibition above about 30%
BioA inh-1: M. tuberculosis BioA enzyme inhibitors, primary screen, biochemical, plate reader, single point, HTS; purified M. tuberculosis BioA enzyme; 360,000 compounds, 0.096% hits; inhibition, % at 9.99 µM; 7,8-diaminopelargonic acid synthase BioA (Mycobacterium tuberculosis); in the data active = inhibition above about 40%
Rv3671c protease: Rv3671c serine protease inhibitors, primary screen, biochemical, fluorescence polarization, M. tuberculosis H37Rv. P9WHR9. 320,000 compounds, 0.048% hits. inhibition, % at 5.96 µM; in the data active = inhibition above about 38%;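 also: extracellular domain of Rv3671c used as enzyme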
FadD28 FP inh: inhibitors of FadD28 bisubstrate probe binding, primary screen, biochemical, fluorescence polarization, single point; inhibition, % at 12.5 µM; 360,000 compounds, 0.22% hits; Mycobacterium tuberculosis FadD28 fatty-acid-AMP ligase; in the data active = inhibition above about 8.5%, passing the limit was not always enough
Mtb FBA inh: Mtb FBA enzyme inhibitors, primary screen, biochemical, fluorescence, strain H37Rv | AID 588726, 2011 | Fructose-bisphosphate aldolase (Mycobacterium tuberculosis (strain ATCC 25618 / H37Rv)), … | purified M. tuberculosis FBA, fluorescence read-out | 360,000 compounds, 2.3% hits | inhibition, % at 1 µM; in the data active = inhibition above about 27%
BioA inh-2: Mtb BioA enzyme inhibitors, dose response, biochemical, plate reader, cherry-pick samples, set 03; max activity, %; 310 tested, under 10 active; AID 651679, 2012; purified BioA enzyme; shares compounds with BioA inh-1;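 also: top concentration of the dilution series was 10 µM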
Target sequence (P9WQ81 whole entry, looked up): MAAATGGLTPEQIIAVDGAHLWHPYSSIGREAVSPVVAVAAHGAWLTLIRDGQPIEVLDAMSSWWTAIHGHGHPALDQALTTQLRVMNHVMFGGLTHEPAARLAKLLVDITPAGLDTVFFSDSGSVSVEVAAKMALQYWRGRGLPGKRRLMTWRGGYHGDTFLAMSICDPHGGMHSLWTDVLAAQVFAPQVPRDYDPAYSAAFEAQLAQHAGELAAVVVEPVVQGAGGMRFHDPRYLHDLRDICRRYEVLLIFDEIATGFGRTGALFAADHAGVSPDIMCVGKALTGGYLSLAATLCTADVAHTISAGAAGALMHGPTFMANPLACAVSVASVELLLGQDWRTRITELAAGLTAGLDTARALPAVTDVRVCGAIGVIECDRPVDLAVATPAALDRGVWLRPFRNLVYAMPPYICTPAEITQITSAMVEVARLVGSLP
HepG2 tox 2: cytotoxicity in HepG2 cells, dose response, cytotoxicity control, cell-based, plate reader, cherry-pick, two tests; shares compounds with BioA inh-1; 310 tested, under 10 active; max activity, %
3T3 cytotox 5: cytotoxicity in NIH3T3 fibroblasts, dose response, cytotoxicity control, cell-based, plate reader, cherry-pick, two tests | shares compounds with BioA inh-1 | activity change, negative = cytotoxicity, % at 26 µM | 310 tested, under 10 active | AID 651900, 2012
Hits are given with their value; - = inactive; . = no result given. Unless noted, no rule for the calls is given here.

SMILES	GDH-TPI inh	BioA inh-1	Rv3671c protease	FadD28 FP inh	Mtb FBA inh	BioA inh-2	HepG2 tox 2	3T3 cytotox 5
Cc1cnc(C(=O)NC2CC(C)(C)Cc3c2cnn3-c2cccc(F)c2)cn1 (stereo unspecified)	-	63.0	-	-	-	-	-	-
CCOC(=O)c1ccc(N2C(=O)c3n[nH]c(C)c3C2c2ccc(OC)c(OC)c2)cc1 (stereo unspecified)	-	100.8	-	-	-	-	-	-
Cc1noc(C)c1NC(=O)N(C)C[C@H]1OCCCC[C@H](C)Oc2ccc(NS(=O)(=O)c3ccc(Cl)cc3)cc2C(=O)N([C@@H](C)CO)C[C@@H]1C	.	-	.	.	.	.	.	.
CC1Cc2nc(SCC(=O)N3CCOCC3)n(-c3ccccc3)c(=O)c2S1 (stereo unspecified)	-	63.0	-	-	-	-	-	-
CNC[C@H]1Oc2c(NS(=O)(=O)c3ccccc3)cccc2C(=O)N([C@@H](C)CO)C[C@@H]1C	.	-	.	.	.	.	.	.
COc1ccc(CCN(C)c2ccc(C(N)=O)cc2[N+](=O)[O-])cc1OC	-	49.0	-	-	-	-	-	-
Cc1ccc(-n2ncc3c2CC(C)(C)CC3NC(=O)CCc2cccnc2)cc1 (stereo unspecified)	-	44.7	.	-	-	-	-	-
O=C(N[C@H]1CC[C@H](CCn2cc(Cc3ccccc3)nn2)O[C@@H]1CO)c1cnccn1	.	-	.	.	.	.	.	.
CCOc1ccc(-n2c(SCC(N)=O)nc3c(c2=O)SCC3)cc1	-	40.8	-	-	-	-	-	-
CN1c2ccc(-c3cccc(F)c3)cc2[C@@H]2[C@@H](CCN2C(=O)c2ccncc2)[C@H]1CO	.	50.0	.	.	.	-	-	-
C[C@H](CO)N1C[C@H](C)[C@H](CN(C)C(=O)C2CCCCC2)OCCCC[C@H](C)Oc2ccc(NC(=O)NC3CCCCC3)cc2C1=O	.	-	.	.	.	.	.	.
COC(=O)C[C@H]1CC[C@@H]2[C@H](COC[C@@H](O)CN2C(=O)Nc2cccc(F)c2)O1	.	42.0	.	.	.	-	-	-
CC(=O)N1CC[C@@H]2[C@@H](CO)N(C)c3ccc(-c4cccc(F)c4)cc3[C@@H]21	.	56.4	.	.	.	-	-	-
COC(=O)C[C@@H]1CC[C@@H]2[C@@H](COc3ccc(NC(=O)Nc4c(C)noc4C)cc3C(=O)N2C)O1	.	-	.	.	.	.	.	.
Cc1ccc(Cc2c(C)nc3nc(SCC(=O)NCc4ccco4)nn3c2C)cc1	-	49.6	-	-	-	-	-	-
COc1cccc(-c2ccc3c(c2)[C@H]2[C@H](CCN2C(=O)Cc2ccccc2)[C@@H](CO)N3)c1	.	-	.	.	.	.	.	.
Cc1ccc(S(=O)(=O)N(C)C[C@H]2Oc3ccc(NC(=O)CCN4CCOCC4)cc3CC(=O)N([C@@H](C)CO)C[C@@H]2C)cc1	.	-	.	.	.	.	.	.
CCN1[C@@H]2Cn3c(ccc(-c4ccccc4OC)c3=O)[C@H]1[C@@H](C(=O)NCc1ccccn1)[C@@H]2CO	.	-	.	.	.	.	.	.
CC(=O)N1CCN(c2ccc([N+](=O)[O-])cc2C=C2C(=O)NC(=O)NC2=O)CC1	-	44.2	-	-	-	-	-	-
O=C(Nc1cccc(-c2nc3ncccc3o2)c1)c1ccccc1	-	-	-	-	-	.	.	.
C/C(=N/NC(=O)COc1ccc(C(C)(C)C)cc1)c1ccc(N2CCOCC2)cc1	-	-	.	.	-	.	.	.
O=C(O)c1ccc(N=Cc2c(O)n(Cc3ccc(F)cc3)c(=O)[nH]c2=O)cc1	-	-	-	-	-	.	.	.
O=C(CSc1nc2c(c(=O)n1-c1ccccc1)SCC2)N1CCOCC1	-	87.6	-	-	-	-	-	-
CC(=O)N(C)C[C@H]1Oc2cc(-c3ccccc3F)ccc2S(=O)(=O)N([C@@H](C)CO)C[C@@H]1C	.	-	.	.	.	.	.	.
C[C@H]1CN([C@@H](C)CO)C(=O)c2cc(C#CCC3CCCC3)cnc2O[C@H]1CN(C)Cc1ccccn1	.	-	.	.	.	.	.	.
SMILES	GDH-TPI inh	BioA inh-1	Rv3671c protease	FadD28 FP inh	Mtb FBA inh	BioA inh-2	HepG2 tox 2	3T3 cytotox 5
CC(C)(C)[S@](=O)N1Cc2cc(C(=O)NCc3ccccc3F)nc(-c3cccc(-c4cccnc4)c3)c2[C@@H]1CCO	.	42.4	.	.	.	-	-	-
COc1ccc2cc(C(=O)O)ccc2c1	-	-	-	-	-	.	.	.
Cc1nc2nc(SCC(=O)NCc3ccco3)nn2c(C)c1Cc1c(F)cccc1Cl	-	47.8	-	-	-	-	-	-
O=C(CSc1nc2c(c(=O)n1-c1ccccc1)SCC2)N1CCN(c2ccccc2)CC1	-	47.4	-	-	-	-	-	-
Brc1ccc(-c2cn3nc4c(nc3n2)CCCC4)cc1	-	.	-	-	-	.	.	.
Cc1ccc(/C=C/C(=O)Nc2ncc(C)s2)o1	-	.	-	-	-	.	.	.
CCC(=O)N1CC[C@@H]2[C@H]1c1cc(-c3cccc(F)c3)ccc1N(C)[C@H]2CO	.	42.2	.	.	.	-	-	-
CN1c2ccc(-c3ccccc3)cc2[C@H]2[C@H](CCN2C(=O)c2ccccc2F)[C@H]1CO	.	46.4	.	.	.	-	-	-
CN(C)C(=O)c1cccc(-c2ccc([C@@H]3[C@H](CO)N4CCCCN(C(=O)C5CCC5)C[C@@H]34)cc2)c1	.	-	.	.	.	.	.	.
Cc1sc2nc(-c3ccncc3)[nH]c(=O)c2c1-c1ccccc1	.	.	-	.	.	.	.	.
Cc1c(C)c2cc(Cl)c(OCC(=O)N3C[C@H]4C[C@@H](C3)c3cccc(=O)n3C4)cc2oc1=O	-	-	-	-	-	.	.	.
Cc1nc2nc(SCC(=O)N3CCOCC3)nn2c(C)c1Cc1ccccc1	-	111.3	-	-	-	-	-	-
CC1(C(=O)NCc2ccc(F)c(F)c2)Cc2c(-c3cccc(C(N)=O)c3)ccnc2O1 (stereo unspecified)	-	61.7	.	-	-	-	-	-
COc1ccc(-c2ccc3c(c2)[C@H]2[C@H](CCN2C(=O)Cc2cccnc2)[C@H](CO)N3C)cc1	.	43.3	.	.	.	-	-	-
C[C@@H]1CN([C@@H](C)CO)C(=O)Cc2cc(NS(=O)(=O)c3cccs3)ccc2O[C@@H]1CN(C)C(=O)Nc1ccc(F)cc1	.	-	.	.	.	.	.	.
C[C@H](NC(=O)C[C@H]1CC[C@@H]2[C@H](COC[C@H](O)CN2Cc2ccc(C(F)(F)F)cc2)O1)c1ccccc1	.	-	.	.	.	.	.	.
